How the values were obtained:
Assay in all cases: PBM binding z-score (relative to random genomic background probes); higher = stronger binding; sequences stand for … in GC…GCGATTGACAGCGTAGAATGAAGG
[1] = test system: FXR:RXRa (NR concentration 270 nM, RXRa partner concentration 90 nM)
Outline: (§1)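 Custom Agilent 4×180K protein-binding microarrays carried double-stranded probes. Their 34-nt variable regions held direct-repeat seeds, single-nucleotide variants, half-site ablations and random human genomic background sequences. Arrays were incubated 1 h with ligand-free nuclear receptor dimers in PBS pH 7.4, 2% milk, 0.02% Triton X-100, 1 mM DTT, 0.2 mg/mL BSA and 0.4 mg/ml salmon testes DNA. Antibodies against each partner (one per run) detected binding, and scanned fluorescence was regression-normalized. Binding z-scores use random background probes as reference.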

[2] = test system: LXRa:RXRa (NR concentration 270 nM, RXRa partner concentration 90 nM)
Outline: as §1

[3] = test system: LXRa homodimer (NR concentration 270 nM)
Outline: as §1

[4] = test system: LXRb:RXRa (NR concentration 270 nM, RXRa partner concentration 90 nM)
Outline: as §1

[5] = test system: LXRb homodimer (NR concentration 270 nM)
Outline: as §1

[6] = test system: PPARa:RXRa (NR concentration 270 nM, RXRa partner concentration 90 nM)
Outline: as §1

[7] = test system: PPARg:RXRa (NR concentration 180 nM, RXRa partner concentration 90 nM)
Outline: as §1

[8] = test system: PPARg:RXRa 270nM:90nM, anti-RXR (NR concentration 270 nM, RXRa partner concentration 90 nM)
Outline: as §1

[9] = test system: PPARg:RXRa 30nM:10nM, anti-RXR (NR concentration 30 nM, RXRa partner concentration 10 nM)
Outline: as §1

[10] = test system: PPARg:RXRa 90nM:30nM, anti-RXR (NR concentration 90 nM, RXRa partner concentration 30 nM)
Outline: as §1

Row | Sequence | PBM binding z-score [1] | PBM binding z-score [2] | PBM binding z-score [3] | PBM binding z-score [4] | PBM binding z-score [5] | PBM binding z-score [6] | PBM binding z-score [7] | PBM binding z-score [8] | PBM binding z-score [9] | PBM binding z-score [10]
1 | TAGCCTTGGTCATTCAGGGGCCAGTATAGAAAGC | -0.269 | -0.328 | -0.573 | 0.134 | -0.26 | 0.0582 | -0.0299 | -0.0721 | -0.509 | -0.279
2 | ATCTCGAGGTAACCAAGTTCAGTGAATGCCGAAC | 0.65 | 1.14 | 0.25 | 0.608 | -0.105 | 1.25 | 0.211 | 0.361 | -0.167 | 0.304
3 | CCGAGTAGGTGATGGGGCATTCAGGCAACGGTGA | -0.0189 | -0.218 | -0.529 | -0.326 | -1.01 | 1.72 | 3.51 | 4.41 | 2.46 | 4.61
4 | ATCTCTAGGTAAGCAAGTTCAGTGAATGCCGAAC | 0.021 | 0.323 | 0.32 | -0.00291 | 0.392 | 0.496 | 0.0727 | 0.538 | 0.367 | 0.23
5 | CCTACTGGGCCGAAGGTCATTGATTCCAATGCTC | 2.23 | 2.47 | 1.02 | 2.44 | -0.461 | 4.85 | 9.28 | 9.02 | 8.18 | 10.3
6 | CCTACTGGGCCATGGTCATTGATCAGTCAAAGCA | 0.0298 | -0.313 | -0.591 | -0.226 | -1.02 | 0.969 | 1.05 | 1.3 | -0.281 | 0.872
7 | CGTCCCAGGTCAAAGGTCAGTGAAGAGATGACGG | 7.79 | 6.36 | 2.98 | 6.02 | 0.888 | 7.24 | 10.8 | 9.06 | 8.62 | 9.26
8 | TCTAGCAGGCCAGAGGGTCTCTCAAGAGGTACGG | -1.4 | -0.676 | -0.763 | -0.66 | -1.71 | -0.298 | 0.13 | 0.975 | 1.38 | 1.06
9 | ATCGAAAGGTCGAAGGTGAGGATACCCACCCGAA | 4.08 | 3.68 | 0.155 | 2.73 | 0.724 | 4.69 | 4.61 | 5.07 | 2.25 | 4.11
10 | GATACAGGGTCAGCTAGAGGCCGGAGTATGGAAA | 4.48 | 2.56 | -0.44 | 2.17 | -0.594 | 4.57 | 3.61 | 3.41 | 0.716 | 2.13
11 | CCTAGTTGGTCAGGAGGTCACACAGCGGATATGA | 4.26 | 3.54 | 2.17 | 3.55 | 0.887 | 4.36 | 3.51 | 4.15 | 1.76 | 3.56
12 | CGAACTAGGTCATCCAGGACAGGGAATACATTGA | 4.45 | 2.35 | 0.51 | 1.85 | 0.035 | 4.75 | 7.8 | 6.18 | 3.9 | 5.82
13 | CCTACTGGGTCATCAGGTCATTGATATCAACGTT | 4.46 | 3.76 | 2.34 | 3.19 | -0.201 | 4.86 | 7.61 | 6.52 | 4.45 | 5.99
14 | CTCGAAAGGTCGTGTTCAGGTGAGTATACCAAAC | 4.67 | 3.64 | 0.232 | 3.31 | 0.113 | 4.76 | 2.42 | 3.38 | 0.878 | 2.07
15 | ACTTACGGGTCAACGAGGTTATAACACGCGTATA | 7.16 | 5.41 | 1.28 | 5.13 | 1.29 | 5.9 | 5.93 | 5.54 | 2.6 | 4.07
16 | AGAATAAGGTTATTAAGATCAGGGAATTGCGGTC | 1.43 | 1.6 | 0.352 | 1.32 | -0.02 | 2.42 | 1.12 | 1.67 | 0.45 | 1.38
17 | TCTGTTAGTTGATTAGGGCAACCGAAACAGCGGA | 0.614 | 0.576 | 0.141 | 0.571 | 1.9 | 0.523 | 0.000964 | 1.9 | 3.28 | 2.74
18 | CAAACTAGGTCAAGATCAAAGTCGGTTTGTGCCA | 3.58 | 2.31 | 0.143 | 1.67 | 0.237 | 4.66 | 7.62 | 6.55 | 4.29 | 6.19
19 | GTACCAAGGTGATTAGGTCGTTGATGAGTAGGCG | 0.478 | 0.469 | 0.085 | 0.0701 | -0.428 | 0.886 | 0.547 | 0.741 | -0.00723 | 0.0201
20 | TCATATAGGTAATACAGTTGAAAGTCGGCATCTA | 1.56 | 1.24 | 0.63 | 1.2 | 0.422 | 1.56 | 1.32 | 2.56 | 4.01 | 3.39
21 | ATATGTAGGTTAGCTGGGGGCATTCAGACTAGGC | 0.978 | 3.73 | 0.963 | 4.51 | 9.63 | 4.09 | 4.83 | 4.61 | 2.3 | 3.72
22 | GCAACTGGGGCAAAGCAGGTTACCATAAGGTTGG | 0.393 | 0.00585 | -0.385 | 0.511 | -0.769 | 2.06 | 2.61 | 2.77 | 0.156 | 1.77
23 | TCATATAGGTAATACAGATGAAAGTCGGCATCTA | 0.463 | 0.531 | 0.032 | 0.521 | 0.268 | 1.08 | 1.47 | 1.93 | 4.02 | 2.97
24 | TTTTGTAGATCAAAGGTTAAGAAAGCCGAAGCCT | 1.35 | 2.03 | 0.327 | 2.09 | 0.386 | 5.08 | 9.51 | 8.59 | 8.23 | 9.36
